Several values for one entry are separate records, joined by “and”; a condition that tells them apart may be missing. Identical values can stand only once. Results filed as inconclusive are left out. Activity calls are given as the source filed them. Rule for the calls, unless noted: active = hit-call score of the fitted dose curve at least 0.9, where 1 is the maximum; inactive = score below 0.9.
Assays:
[1] = ATG_TAL_CIS: Attagene CIS-FACTORIAL HepG2 Assay for human TAL Basal Promoter (AID 2282966); conditions: HepG2 Attagene cis-factorial TAL promoter reporter; actives raise or lower the signal;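 note: background control endpoint measuring basal TAL promoter reporter mRNA not a specific factor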
Outline: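 Endogenous transcription-factor activity is sensed in HepG2 cells through transfected cis-promoter reporter constructs. After 24 h dosing, reporter transcripts are quantified by RT-PCR and capillary electrophoresis. Gain or loss of signal is fitted relative to DMSO.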

[2] = ATG_TGFb_CIS: Attagene CIS-FACTORIAL HepG2 Assay for human Transforming Growth Factor (TGF) (AID 2282967); conditions: HepG2 Attagene CIS TGFb reporter, mRNA transcription; actives raise or lower the signal
Outline: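 Multiplexed cis-reporter HepG2 system, 24 h treatment; mRNA induction read by fluorescence after RT-PCR and CE; DMSO negative control, bidirectional curve fitting.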

[3] = ATG_VDRE_CIS: Attagene CIS-FACTORIAL HepG2 Assay for human Vitamin D Receptor Element (VDRE) (AID 2282968); conditions: HepG2 VDRE cis-reporter transcription, actives raise or lower the signal
Outline: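 Transient MRTU transfection of HepG2, 24 h compound exposure. Readout: reporter transcripts via RT-PCR and capillary electrophoresis, fluorescence. Bidirectional fit vs DMSO.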

[4] = molecular target: Estrogen receptor (Homo sapiens) (UniProt P03372); experiment: ATG_ERa_TRANS: Attagene TRANS-FACTORIAL HepG2 Assay for human Estrogen Receptor alpha (ERa) (AID 2282970; active = hit-call score of the fitted dose curve at least 0.9, where 1 is the maximum); conditions: HepG2 Attagene TRANS ERa GAL4 reporter, mRNA
Estrogen receptor (Homo sapiens), sequence (P03372 whole entry, looked up, the tested form may be a part): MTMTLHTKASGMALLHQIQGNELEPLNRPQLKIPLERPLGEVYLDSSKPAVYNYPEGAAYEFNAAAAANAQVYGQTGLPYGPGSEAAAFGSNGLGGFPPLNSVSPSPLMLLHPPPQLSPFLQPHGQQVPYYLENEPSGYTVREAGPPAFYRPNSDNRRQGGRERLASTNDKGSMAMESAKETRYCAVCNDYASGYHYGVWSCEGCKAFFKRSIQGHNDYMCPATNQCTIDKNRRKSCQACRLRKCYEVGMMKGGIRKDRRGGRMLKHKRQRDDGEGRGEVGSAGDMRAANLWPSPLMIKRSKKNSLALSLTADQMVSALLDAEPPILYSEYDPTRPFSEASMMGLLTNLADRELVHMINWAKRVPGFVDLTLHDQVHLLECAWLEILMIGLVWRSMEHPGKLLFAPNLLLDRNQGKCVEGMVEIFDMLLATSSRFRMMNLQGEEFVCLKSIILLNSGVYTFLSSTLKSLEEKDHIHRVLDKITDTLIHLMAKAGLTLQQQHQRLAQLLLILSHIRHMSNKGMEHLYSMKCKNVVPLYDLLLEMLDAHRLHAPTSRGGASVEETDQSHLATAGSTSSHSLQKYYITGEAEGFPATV
Outline: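 Transfected HepG2 cells carrying GAL4-UAS-driven reporter units were dosed for 24 hours. Total RNA was reverse-transcribed, reporter sequences PCR-amplified, FAM-labelled, HpaI-digested and resolved by capillary electrophoresis. Increases over DMSO control defined activity.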

[5] = molecular target: X-box-binding protein 1 (Homo sapiens) (UniProt P17861); experiment: ATG_Xbp1_CIS: Attagene CIS-FACTORIAL HepG2 Assay for human X-box Binding Protein 1 (XBP1) (AID 2282972); conditions: HepG2 XBP1 cis-element reporter, Attagene multiplex; actives raise or lower the signal
X-box-binding protein 1 (Homo sapiens), sequence (P17861 whole entry, looked up): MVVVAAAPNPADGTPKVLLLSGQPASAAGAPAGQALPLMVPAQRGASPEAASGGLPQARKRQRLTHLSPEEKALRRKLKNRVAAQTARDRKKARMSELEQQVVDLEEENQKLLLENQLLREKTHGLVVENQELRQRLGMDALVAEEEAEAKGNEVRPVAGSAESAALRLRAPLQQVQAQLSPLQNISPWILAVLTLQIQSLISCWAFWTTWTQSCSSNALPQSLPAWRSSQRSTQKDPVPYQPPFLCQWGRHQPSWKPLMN
Outline: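 Multiplexed cis-reporter readout in transfected HepG2 liver cells. Exposure lasted 24 hours. Activity in either direction was fitted against DMSO as negative control and baseline.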

[6] = ATG_M_19_TRANS: Attagene TRANS-FACTORIAL HepG2 Assay for M19 Transcription Factor (Internal Marker) (AID 2282974; active = hit-call score of the fitted dose curve at least 0.9, where 1 is the maximum); conditions: HepG2 Attagene TRANS-FACTORIAL M19 internal marker reporter
Outline: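 Reporter mRNA induction was measured in transfected HepG2 cells 24 h after dosing. Endpoint fitted upward relative to DMSO and serves as a background control within the multiplexed TRANS panel.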

[7] = molecular target: Estrogen-related receptor gamma (Homo sapiens) (UniProt P62508); experiment: ATG_ERRg_TRANS: Attagene TRANS-FACTORIAL HepG2 Assay for human Estrogen-Related Receptor gamma (ERRg) (AID 2282977; active = hit-call score of the fitted dose curve at least 0.9, where 1 is the maximum;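 note: hits increase reporter signal over DMSO so potencies reflect activators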); conditions: HepG2 Attagene TRANS reporter, ERRg transactivation
Estrogen-related receptor gamma (Homo sapiens), sequence (P62508 whole entry, looked up, the tested form may be a part): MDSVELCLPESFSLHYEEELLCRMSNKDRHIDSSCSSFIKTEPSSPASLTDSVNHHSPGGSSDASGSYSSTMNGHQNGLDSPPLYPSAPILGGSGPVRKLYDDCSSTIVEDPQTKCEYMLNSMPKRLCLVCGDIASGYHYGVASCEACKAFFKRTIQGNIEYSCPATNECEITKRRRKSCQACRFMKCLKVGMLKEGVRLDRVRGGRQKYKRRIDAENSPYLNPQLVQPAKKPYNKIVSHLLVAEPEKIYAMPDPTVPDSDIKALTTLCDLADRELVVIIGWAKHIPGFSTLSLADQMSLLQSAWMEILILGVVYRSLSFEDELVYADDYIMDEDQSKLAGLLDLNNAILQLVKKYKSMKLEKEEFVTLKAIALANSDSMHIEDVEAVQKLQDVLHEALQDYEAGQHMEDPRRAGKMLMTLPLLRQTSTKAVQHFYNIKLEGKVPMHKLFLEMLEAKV
Outline: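 Readout: fluorescent reporter-mRNA fragments resolved by capillary electrophoresis after RT-PCR and HpaI cut. Cells: transiently transfected HepG2 carrying GAL4-UAS reporters driven by exogenous NR-Gal4 chimeras, dosed 24 h. Activity fitted upward relative to DMSO baseline.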

[8] = molecular target: Glucocorticoid receptor (Homo sapiens) (UniProt P04150); experiment: ATG_GR_TRANS: Attagene TRANS-FACTORIAL HepG2 Assay for human Glucocorticoid Receptor (GR) (AID 2282978; active = hit-call score of the fitted dose curve at least 0.9, where 1 is the maximum;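 note: activators score as hits since higher reporter transcript over DMSO is fitted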); conditions: HepG2 Attagene TRANS GR reporter, mRNA transcription
Glucocorticoid receptor (Homo sapiens), sequence (P04150 whole entry, looked up, the tested form may be a part): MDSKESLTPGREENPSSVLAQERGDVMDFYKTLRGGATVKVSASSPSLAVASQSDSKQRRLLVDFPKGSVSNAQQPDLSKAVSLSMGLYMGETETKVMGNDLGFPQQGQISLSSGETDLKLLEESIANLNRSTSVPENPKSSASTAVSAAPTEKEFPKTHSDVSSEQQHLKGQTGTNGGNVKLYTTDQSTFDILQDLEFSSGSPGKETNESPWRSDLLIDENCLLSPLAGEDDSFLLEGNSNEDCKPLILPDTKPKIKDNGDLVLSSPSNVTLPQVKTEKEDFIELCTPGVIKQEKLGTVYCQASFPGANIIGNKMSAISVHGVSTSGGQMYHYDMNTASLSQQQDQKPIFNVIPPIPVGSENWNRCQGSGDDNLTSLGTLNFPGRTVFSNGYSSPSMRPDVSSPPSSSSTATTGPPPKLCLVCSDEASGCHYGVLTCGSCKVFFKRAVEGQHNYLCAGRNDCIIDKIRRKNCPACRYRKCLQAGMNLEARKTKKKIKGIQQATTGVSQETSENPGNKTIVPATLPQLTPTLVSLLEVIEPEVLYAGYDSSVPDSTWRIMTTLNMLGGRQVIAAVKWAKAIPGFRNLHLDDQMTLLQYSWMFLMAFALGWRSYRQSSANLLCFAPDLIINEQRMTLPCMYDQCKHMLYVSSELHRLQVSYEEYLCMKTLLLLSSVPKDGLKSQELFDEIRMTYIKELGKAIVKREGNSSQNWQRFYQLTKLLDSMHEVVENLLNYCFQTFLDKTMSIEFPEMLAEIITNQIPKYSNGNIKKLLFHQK
Outline: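 Reporter transcript levels, detected by fluorescence after RT-PCR and capillary electrophoresis, served as the endpoint. HepG2 cells bearing transfected GAL4-UAS reporters responsive to NR-GAL4 chimeras were incubated with compound 24 h; DMSO defined baseline.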

[9] = molecular target: Nuclear receptor subfamily 1 group I member 3 (Homo sapiens) (UniProt Q14994); experiment: ATG_CAR_TRANS: Attagene TRANS-FACTORIAL HepG2 Assay for human Constitutive Androstane Receptor (CAR) (AID 2282969; active = hit-call score of the fitted dose curve at least 0.9, where 1 is the maximum;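 note: activators raise reporter mRNA above DMSO so AC50 marks induction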); conditions: HepG2 Attagene TRANS-FACTORIAL CAR reporter
Nuclear receptor subfamily 1 group I member 3 (Homo sapiens), sequence (Q14994 whole entry, looked up, the tested form may be a part): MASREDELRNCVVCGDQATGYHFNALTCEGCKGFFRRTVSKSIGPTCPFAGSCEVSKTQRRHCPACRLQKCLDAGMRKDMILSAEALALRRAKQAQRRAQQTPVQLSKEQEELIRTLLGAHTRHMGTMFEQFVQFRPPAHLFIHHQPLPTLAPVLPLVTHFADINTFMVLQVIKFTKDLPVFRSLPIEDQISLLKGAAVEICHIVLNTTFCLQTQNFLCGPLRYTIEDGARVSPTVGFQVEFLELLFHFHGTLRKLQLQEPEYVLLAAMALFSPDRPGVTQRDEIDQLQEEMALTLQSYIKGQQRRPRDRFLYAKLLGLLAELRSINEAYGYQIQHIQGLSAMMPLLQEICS
Outline: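 Transiently transfected HepG2, multiplex TRANS reporters (CAR-Gal4 chimera driving GAL4-UAS reporter). 24 h dosing. Readout: reporter transcript by RT-PCR + capillary electrophoresis, fluorescence intensity; positive direction vs DMSO.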

[10] = ATG_GAL4_TRANS: Attagene TRANS-FACTORIAL HepG2 Assay for GAL4 (Internal Marker) (AID 2282976; active = hit-call score of the fitted dose curve at least 0.9, where 1 is the maximum); conditions: HepG2 Attagene TRANS GAL4 internal marker reporter
Outline: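 Fluorescence from capillary electrophoresis of labelled RT-PCR products quantifies reporter mRNA induction after 24 h dosing of HepG2 cells carrying transfected GAL4-UAS reporter transcription units. Vehicle DMSO serves as baseline.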

Measured: AC50

CC1(C)CCC(Cc2ccc(Cl)cc2)C1(O)Cn1cncn1 (centres undefined)
inactive: [1] | [2] | [5] | [6]
active: [3] 17.7 µM | [4] 5.3 µM

CN(C)P(=O)(N(C)C)N(C)C
not listed: [8] | [9] | [10]
inactive: all other assays above

CC(=O)c1cc(C(C)(C)C)cc2c1CCC2(C)C
inactive: [1] | [2] | [4] | [6] | [8]
active: [3] 25.6 µM | [5] 75.2 µM

CC1CN1P(=O)(N1CC1C)N1CC1C (centres undefined)
inactive: [1] | [2] | [3] | [9] | [5]

COS(=O)(=O)c1ccc(C)cc1
not listed: [7] | [9]
inactive: all other assays above

O=c1[nH]c(=O)[nH]c(=O)[nH]1
not listed: [4]
inactive: all other assays above

[O-][Cl+2]([O-])O
inactive: [1] | [2] | [3] | [9] | [5] | [10]

Nc1ccc(-c2ccc(N)c(Cl)c2)cc1Cl
active: [3] 37.6 µM | [4] 2.04 µM
inactive: [1] | [2] | [5] | [6] | [8]

O=C(c1ccccc1)C(Cl)Cl
inactive: [1] | [2] | [4] | [6] | [7]
active: [3] 7.69 µM | [5] 25.1 µM

CCCCCCCCC(=O)NCc1ccc(O)c(OC)c1
inactive: [1] | [2] | [3] | [4] | [5]

O=C1C(Cl)=C(Cl)C(=O)c2ccccc21
not listed: [9] | [10]
inactive: all other assays above

N#CN=C(N)N
inactive: [1] | [2] | [3] | [4] | [5] | [10]

Nc1ncc([N+](=O)[O-])s1
not listed: [9] | [10]
inactive: all other assays above

CCCCP(CCCC)CCCC
not listed: [7] | [8] | [9]
inactive: all other assays above

C=CC#N
inactive: [1] | [2] | [3] | [4] | [5] | [6]

COC[C@H](C)N(C(=O)CCl)c1c(C)csc1C
inactive: [1] | [2] | [4] | [5]
active: [3] 47.3 µM

C=C(C)C#N
not listed: [7] | [8] | [9]
inactive: all other assays above

C1CCC(NC2CCCCC2)CC1
active: [4] 59.7 µM
inactive: [1] | [2] | [3] | [5] | [6]

CN(C)N=O
not listed: [4] | [7]
inactive: all other assays above

c1cc[c]([Hg][c]2ccccc2)cc1
inactive: [1] | [2] | [4]
active: [3] 27.3 µM | [5] 18.7 µM

C(=NC1CCCCC1)=NC1CCCCC1
inactive: [1] | [2] | [4] | [6] | [7]
active: [3] 3.69 µM | [5] 1.97 µM

COc1cc(-c2ccc(N)c(OC)c2)ccc1N
active: [3] 27.8 µM and 31 µM | [5] 27.7 µM and 33.6 µM
inactive: [1] | [2] | [9] | [6] | [7]

O=C(Cl)c1ccc(Cl)cc1
not listed: [7] | [9]
inactive: all other assays above

NNC(=S)NN
inactive: [1] | [2] | [3] | [4] | [5] | [6]

CCOC(=O)Nc1cccc(OC(=O)Nc2ccccc2)c1
inactive: [1] | [2] | [3] | [9] | [5] | [6]

O=CC=O
inactive: [1] | [2] | [4] | [5] | [8]

ClC1(Cl)C2(Cl)C3(Cl)C4(Cl)C(Cl)(Cl)C5(Cl)C3(Cl)C1(Cl)C5(Cl)C24Cl (centres undefined)
inactive: [1] | [2] | [3] | [5] | [7]

C=C(C)C(=O)[O][Sn]([CH2]CCC)([CH2]CCC)[CH2]CCC
active: [3] 0.185 µM | [5] 0.608 µM | [8] 1.98 µM
inactive: [1] | [2] | [4]

O=C(O)C(Cl)(Cl)Cl
inactive: [1] | [2] | [3] | [5] | [6] | [10]

CCc1ccccc1C
not listed: [4] | [9] | [10]
inactive: all other assays above

COP(=O)(OC)O/C(=C\Cl)c1cc(Cl)c(Cl)cc1Cl
active: [1] 100 µM | [4] 5.86 µM
inactive: [2] | [5] | [6] | [7]

O=C1CCCN1
inactive: [1] | [2] | [9] | [5] | [6] | [8]

CCC(=O)C(CC(C)N(C)C)(c1ccccc1)c1ccccc1 (centres undefined)
inactive: [1] | [2] | [4] | [5] | [6] | [8]

ClCCBr
not listed: [3] | [6] | [8]
inactive: all other assays above

C[C@@H](Oc1ccc(Cl)cc1Cl)C(=O)O
inactive: [1] | [2] | [3] | [5] | [6] | [8]

COP(=S)(OC)Oc1cc(Cl)c(Cl)cc1Cl
active: [2] 79.6 µM | [4] 36.3 µM
inactive: [1] | [9] | [5] | [8]

CC(C)(c1ccc(OCC2CO2)cc1)c1ccc(OCC2CO2)cc1 (centres undefined)
active: [1] 23.2 µM | [3] 24.9 µM | [5] 24.4 µM
inactive: [2] | [6] | [8]

CCOC(=O)/C=C(C)/C=C/C[C@@H](C)CCCC(C)C
inactive: [1] | [3] | [5]
active: [2] 47.4 µM

CCCCOCCOC(C)=O
inactive: [1] | [2] | [3] | [5] | [6] | [10]

Cc1ccccc1C(=O)Nc1cccc(OC(C)C)c1
inactive: [1] | [2] | [5] | [6] | [8]

ClC(Cl)=C(Cl)C(Cl)=C(Cl)Cl
active: [5] 137 µM
inactive: [1] | [2] | [4] | [6] | [8]

COc1ccccc1OC
not listed: [6] | [9] | [10]
inactive: all other assays above

O=[N+]([O-])c1ccc(O)c([N+](=O)[O-])c1
inactive: [1] | [2] | [5] | [7]

CCOP(=O)(CN(CCO)CCO)OCC
inactive: [1] | [2] | [3] | [5]

CC(C)OC(=O)Nc1ccccc1
inactive: [1] | [2] | [3] | [5] | [7]

C=CCc1ccc(OC)cc1
inactive: [1] | [2] | [9] | [5]

Clc1ccc(COC(Cn2ccnc2)c2ccc(Cl)cc2Cl)cc1 (centres undefined)
inactive: [1] | [2] | [9] | [4] | [5] | [8]

CCC[CH2][Sn]([Cl])([Cl])[Cl]
inactive: [1] | [2] | [5] | [6] | [10] | [7]

COc1ccc(OC)c(C=O)c1
not listed: [4] | [7] | [9]
inactive: all other assays above

CC(=[OH+])/C=C(/C)[O-].CC(=[OH+])/C=C(/C)[O-].CC(=[OH+])/C=C(/C)[O-].[Al]
inactive: [1] | [2] | [3] | [5] | [6] | [10]

C=CC(=O)OCCCCCC(C)C
inactive: [1] | [2] | [3] | [5] | [6]

CCCCCCCCCl
inactive: [1] | [2] | [3] | [5]

C=CC(=O)N(C)C
inactive: [1] | [2] | [3] | [5] | [6] | [7]

C[C@H]1CCCC(=O)CCC/C=C/c2cc(O)cc(O)c2C(=O)O1
inactive: [1] | [2] | [5]
active: [4] 0.00409 µM

COc1ccc(C=O)cc1OC
inactive: [1] | [2] | [5] | [6]
active: [4] 58.6 µM

Nc1cccc2ccccc12
inactive: [1] | [2] | [4] | [5] | [6]

Cl/C=C/Cl
inactive: [1] | [2] | [3] | [5]

CCC1(c2ccc(N)cc2)CCC(=O)NC1=O (centres undefined)
inactive: [1] | [2] | [3] | [4] | [5] | [8]

CCOP(OCC)OCC
inactive: [1] | [2] | [9] | [5]

Cc1ccc2ccccc2c1C
inactive: [1] | [2] | [9] | [4] | [5] | [6]

CCCCC(CC)CO[N+](=O)[O-] (centres undefined)
inactive: [1] | [2] | [5] | [8]
active: [3] 143 µM

Cl/C=C\C[N+]12CN3CN(CN(C3)C1)C2
inactive: [1] | [2] | [3] | [5] | [6]

CCNc1nc(NC(C)(C)C)nc(SC)n1
inactive: [1] | [2] | [4] | [5] | [8]
active: [3] 31.8 µM

Oc1ccc(-c2ccccc2)cc1
inactive: [1] | [2] | [8]
active: [3] 83.2 µM | [5] 69.4 µM
